High-throughput results deposited in PubChem by National Center for Advancing Translational Sciences (NCATS).
FLuc modulator: firefly luciferase modulation, counter-screen for miR-21 project. P08659. purified FLuc, Km substrates, luminescence inhibition. Potency, µM (top dose mostly 57.5 µM), inactives show at the highest dose activity change, negative = inhibition, hits mostly inhibitors. actives 6.9% (n = 360,000);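 also: plate controls were vehicle for no effect and reference inhibitor for full effect; nearly all actives have a fitted effect of over 55% in size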
Target sequence (P08659 whole entry, looked up): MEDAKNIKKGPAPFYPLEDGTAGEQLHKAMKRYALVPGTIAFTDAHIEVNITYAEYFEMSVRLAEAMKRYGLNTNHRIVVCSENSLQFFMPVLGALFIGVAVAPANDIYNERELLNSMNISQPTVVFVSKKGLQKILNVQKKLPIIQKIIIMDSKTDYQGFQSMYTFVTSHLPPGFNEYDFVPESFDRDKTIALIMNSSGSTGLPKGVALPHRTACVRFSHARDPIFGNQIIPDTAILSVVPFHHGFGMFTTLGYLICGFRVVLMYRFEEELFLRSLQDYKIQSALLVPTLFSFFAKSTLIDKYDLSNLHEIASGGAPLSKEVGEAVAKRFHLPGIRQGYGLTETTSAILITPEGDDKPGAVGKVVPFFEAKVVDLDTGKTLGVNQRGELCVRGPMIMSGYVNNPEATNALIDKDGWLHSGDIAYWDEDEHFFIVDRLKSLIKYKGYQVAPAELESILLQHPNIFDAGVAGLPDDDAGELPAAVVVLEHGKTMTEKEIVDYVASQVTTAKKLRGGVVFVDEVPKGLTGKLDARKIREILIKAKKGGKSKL
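Purified P. pyralis luciferase, 10 nM final, with Km-level 10 uM D-luciferin and 10 uM ATP in 50 mM Tris acetate pH 7.5, 10 mM Mg acetate, 0.01% Tween-20, 0.05% BSA; 6-point qHTS titration about 60 µM downward; luminescence read.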
NPC1 promoter act: activators of NPC1 promoter; AID 485313; Huh7 NPC1 promoter luciferase reporter, 24 h; actives 2.4% (n = 320,000); Potency, µM (series often up to 9.22 µM), inactives show at the highest dose activation, actives largely listed as activators; also: % of control where 0% means no effect; nearly all actives have a fitted effect of over 60% in size
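Readout is luciferase luminescence, reflecting NPC1 promoter activation in stably transfected Huh7 cells after 24 h compound exposure at 37 °C in reduced-serum medium with 10% FBS.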
Rab9 promoter act: activates the Rab9 promoter; Huh7 Rab9 promoter-luciferase reporter, luminescence, 24 h; Potency, µM (doses to about 9.22 µM), for the others: at the top dose activation, negative = inhibition, hits mostly activators; actives 2.8% (n = 320,000); AID 485297; also: % of control where 0% means no effect; nearly all actives have a fitted effect of over 60% in size
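Using Huh7 cells stably transfected with Rab9 promoter–luciferase, compounds were incubated 24 h at 37 °C, 5% CO2; luciferase luminescence was read 10 min after reagent addition.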
ELG1 repair inh: blocks ELG1-dependent DNA repair in HEK293T cells. HEK293T ELG1-luciferase reporter, luminescence, 16 h; DNA damage induced by 5-fluorouridine. Potency, µM (top dose mostly 46.1 µM), for inactives: at the highest dose activity change, negative = inhibition, actives largely listed as inhibitors. actives 2.3% (n = 330,000); also: % is scaled to controls: 0 for no effect and ±100 for the full control effect; nearly all actives have a fitted effect of over 55% in size
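Cells (2,000 per well) received 5-fluorouridine plus test compound or DMSO and were incubated 16 hr at 37 °C, 5% CO2. Luciferase activity was read by luminescence 30 min after ONE-Glo addition; signal suppression marked inhibition of damage-induced ELG1 function.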
SMN2 splice up: increases expression of the SMN2 splice variant. actives 2.8% (n = 210,000). AID 1458. Potency, µM (doses to about 46.1 µM), without a hit: at the highest dose activity change, positive = activation, usual class: activators. HEK293 SMN2-luciferase splicing reporter, luminescence, 30-36 h; also: % of control where 0% means no effect; nearly all actives have a fitted effect of over 55% in size
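HEK293 cells carry an SMN2 minigene-luciferase reporter in which exon 7 inclusion puts luciferase in frame. Cells were seeded at 2000 cells/well, attached for 10-12 hours, then exposed to compounds for 30-36 hours at 37C before ONE-Glo luminescence.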
ELG1 genotox: genotoxicity induction in ELG1-luciferase HEK293T cells | Potency, µM (top dose mostly 46 µM), for the others: at the top dose activity change, positive = activation, usual class: activators | AID 504466 | actives 1.3% (n = 330,000) | HEK293T ELG1-luciferase reporter, luminescence, 16 h; also: % of control where 0% means no effect; nearly all actives have a fitted effect of over 60% in size
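Genotoxic stress is detected as increased luminescence from luciferase-tagged ELG1 in HEK293T cells, measured with ONE-Glo after a 16 hr treatment at 37 °C.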
Numbers without * were called inactive; ? = inconclusive; . = no result given; [ ] = remark or other dose. A selection: hits, their analogues and other compounds. The true share with any hit is near 9.2%. Calls follow the shape of the dose curve; as a rule, active = well fitted curve in the direction sought with a large enough effect; inconclusive = small, poorly fitted or top-dose-only effect, or another doubt; inactive = no such curve, though single readings can be large; an effect the other way counts as inactive or inconclusive. Potency is read from the fitted curve at half-maximal effect.

SMILES	FLuc modulator	NPC1 promoter act	Rab9 promoter act	ELG1 repair inh	SMN2 splice up	ELG1 genotox
O=C(/C=C\c1cccs1)c1c(O)ccc2ccc(=O)oc12	-6%	?	15%	?	-19%	-1%
Cc1noc(C)c1C(=O)Nc1nc2ccc(Cl)cc2s1	2.4µM*	?	?	?	.	?
Cc1cc(=O)oc2cc(NC(=O)CC3(CC(=O)O)CCCC3)ccc12	?	-7%	-5%	-8%	.	3%
O=C(OCC1CCCO1)c1ccc2c(c1)N(Cc1ccccc1)C(=O)c1ccccc1S2(=O)=O (stereo not given)	-9%	.	.	.	.	.
CCOc1ccccc1NC(=S)NC(=O)c1ccco1	?	0%	3%	7%	.	1%
CC1CN(c2nc3ccccn3c(=O)c2/C=C(\C#N)C(N)=O)CC(C)O1 (stereo not given)	0%	2%	13%	-2%	.	0%
Cc1c(/C=N\NC(=O)c2ccc(F)cc2)cnn1C	-19%	-3%	-2%	?	-7%	-1%
COc1ccc(CNC(=O)c2cc(-c3ccncc3)nc3c(C)cc(C)cc23)cc1OC	?	-2%	-1%	23µM*	-3%	-11%
C/C(=C\c1ccccc1)C(=O)NCCc1ccccc1	3.4µM*	1.4µM*	0.71µM*	?	11µM*	4.6µM*
CCCC(O)c1nc2ccccc2n1CCCCOc1ccc(OC)cc1 (stereo not given)	-12%	.	.	.	.	.
CCOc1ccc(C(CC(=O)O)NC(=O)COc2ccc3ccccc3c2)cc1OC (stereo not given)	-6%	-4%	-4%	-3%	.	0%
Cc1ccc(Nc2nc3c(s2)CCC3)c(C)c1	7.6µM*	?	?	?	13µM*	21µM*
Cc1ccc(S(=O)(=O)N2CCN(c3ncnc4sccc34)CC2)cc1	3%	-24%	-21%	9.2µM*	.	-10%
Cc1cccc(-n2c(N)cc(=O)nc2SCC(=O)Nc2ccc(F)cc2)c1C	1%	.	.	.	1%	.
CCC1Oc2ccc(C)cc2N(CC(=O)NCc2ccc(OC)cc2)C1=O (stereo not given)	-14%	.	.	.	-2%	.
C(=C\c1nccc2c1[nH]c1ccccc12)/c1ccccc1	7.6µM*	?	?	?	.	-5%
Cc1cccc(NC(=O)CSc2nnc(-c3cc(C)n(-c4ccccc4)c3C)o2)c1C	17µM*	-1%	-3%	?	5%	0%
CC(=O)N1CCCN(Cc2cn(-c3cccc(C)c3)nc2-c2cccc(F)c2)CC1	17µM*	-4%	1%	-8%	.	-2%
COc1cccc(NC(=O)c2ccc(-c3nc(COc4ccccc4)c(C)o3)cc2)c1	0%	.	.	.	.	.
c1ccc(-c2nnc(NC3=NCCC3)o2)cc1	6µM*	?	0.35µM*	?	8.9µM*	1.8µM*
Cc1nc2ccc(S(=O)(=O)N(C)CC(=O)Nc3ccccc3F)cc2s1	-1%	-6%	-5%	-15%	.	-4%
COc1ccc(OC)c(-c2csc(NC(=O)C3=COCCO3)n2)c1	11µM*	1%	0%	1%	.	-4%
CC(=O)Oc1ccccc1C(=O)O	.	0%[46.1 µM]	2%[46.1 µM]	.	20%	.
CC(C)c1ccc(NC(=O)C(=O)C2C(=O)Nc3ccccc32)cc1 (stereo not given)	?	7%	21%	?	11%	5%
Cc1cc(C)n(CC(=O)N/N=C/c2ccc([N+](=O)[O-])s2)n1	4%	0%	-1%	15µM*	-91%	-16%
CC(C)c1ccc(Nc2ncnc3c2nc2n3CCCC2)cc1	5.4µM*	.	.	.	.	.
CCOC(=O)c1c(-c2ccccc2)csc1NC(=O)c1ccc(S(=O)(=O)N2CC(C)OC(C)C2)cc1 (stereo not given)	1%	0%	-5%	-8%	-24%	-13%
Cc1ccc(-n2c(C)cc(/C=N/NC(=O)c3ccc(CN4CCOCC4)cc3)c2C)cc1	15µM*	-3%	-1%	-3%	-32%	-7%
